From the supplement of paper PMC10849652
Targets with a hit are over-represented here; the source holds about 8,800 in all. About 0.5% of all pairs of compound and target were hits. Values without a mark were called inactive.

Chain of UniProt O95819 (O95819 whole entry, looked up): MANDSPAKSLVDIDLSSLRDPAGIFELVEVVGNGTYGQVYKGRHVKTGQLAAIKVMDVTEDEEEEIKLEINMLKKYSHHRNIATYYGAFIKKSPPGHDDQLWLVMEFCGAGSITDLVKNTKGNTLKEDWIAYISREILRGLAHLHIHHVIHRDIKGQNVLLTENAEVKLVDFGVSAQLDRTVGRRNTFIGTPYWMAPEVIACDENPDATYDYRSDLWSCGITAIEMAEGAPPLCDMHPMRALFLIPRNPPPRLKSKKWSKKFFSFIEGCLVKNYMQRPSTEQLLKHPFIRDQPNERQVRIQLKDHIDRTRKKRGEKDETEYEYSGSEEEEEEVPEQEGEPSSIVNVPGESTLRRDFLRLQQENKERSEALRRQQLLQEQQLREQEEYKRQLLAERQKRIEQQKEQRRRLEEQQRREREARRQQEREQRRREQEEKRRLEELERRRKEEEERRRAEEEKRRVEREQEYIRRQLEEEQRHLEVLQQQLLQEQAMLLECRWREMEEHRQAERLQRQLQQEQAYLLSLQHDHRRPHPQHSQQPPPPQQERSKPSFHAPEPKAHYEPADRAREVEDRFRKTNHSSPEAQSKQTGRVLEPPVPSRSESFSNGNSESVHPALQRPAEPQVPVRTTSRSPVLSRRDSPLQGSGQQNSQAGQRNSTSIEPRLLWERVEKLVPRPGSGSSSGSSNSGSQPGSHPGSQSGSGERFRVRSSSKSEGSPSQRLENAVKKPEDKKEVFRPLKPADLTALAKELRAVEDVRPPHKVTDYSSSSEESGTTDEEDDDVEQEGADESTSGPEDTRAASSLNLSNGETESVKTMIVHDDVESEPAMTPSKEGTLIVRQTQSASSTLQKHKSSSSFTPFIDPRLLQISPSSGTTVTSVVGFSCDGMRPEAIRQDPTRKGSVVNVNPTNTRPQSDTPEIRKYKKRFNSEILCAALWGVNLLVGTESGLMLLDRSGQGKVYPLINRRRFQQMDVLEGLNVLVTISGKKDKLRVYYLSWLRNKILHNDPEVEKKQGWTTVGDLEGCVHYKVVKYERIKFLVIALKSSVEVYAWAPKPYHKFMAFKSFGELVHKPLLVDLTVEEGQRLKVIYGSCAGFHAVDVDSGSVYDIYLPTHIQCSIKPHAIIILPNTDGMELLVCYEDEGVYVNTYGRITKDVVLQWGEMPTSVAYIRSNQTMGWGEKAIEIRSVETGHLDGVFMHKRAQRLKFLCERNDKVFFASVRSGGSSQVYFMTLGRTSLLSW
Chain of UniProt Q9BTT4 (Q9BTT4 whole entry, looked up): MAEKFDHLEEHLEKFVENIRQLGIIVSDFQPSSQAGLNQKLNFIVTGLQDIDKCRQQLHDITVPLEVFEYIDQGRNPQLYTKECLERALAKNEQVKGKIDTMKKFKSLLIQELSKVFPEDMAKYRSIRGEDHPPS
Chain of UniProt P45985 (P45985 whole entry, looked up): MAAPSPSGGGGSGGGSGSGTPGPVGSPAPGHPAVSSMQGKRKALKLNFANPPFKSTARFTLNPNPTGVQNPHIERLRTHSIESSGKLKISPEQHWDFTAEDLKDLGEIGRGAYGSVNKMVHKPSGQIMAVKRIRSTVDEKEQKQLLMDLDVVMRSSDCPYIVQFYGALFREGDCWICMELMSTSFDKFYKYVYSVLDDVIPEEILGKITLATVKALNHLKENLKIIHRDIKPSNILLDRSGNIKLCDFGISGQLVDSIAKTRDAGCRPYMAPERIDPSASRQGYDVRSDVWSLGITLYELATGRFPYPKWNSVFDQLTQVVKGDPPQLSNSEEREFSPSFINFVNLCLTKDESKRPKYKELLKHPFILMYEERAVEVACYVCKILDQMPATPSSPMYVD
Chain of UniProt Q7Z3U7 (Q7Z3U7 whole entry, looked up): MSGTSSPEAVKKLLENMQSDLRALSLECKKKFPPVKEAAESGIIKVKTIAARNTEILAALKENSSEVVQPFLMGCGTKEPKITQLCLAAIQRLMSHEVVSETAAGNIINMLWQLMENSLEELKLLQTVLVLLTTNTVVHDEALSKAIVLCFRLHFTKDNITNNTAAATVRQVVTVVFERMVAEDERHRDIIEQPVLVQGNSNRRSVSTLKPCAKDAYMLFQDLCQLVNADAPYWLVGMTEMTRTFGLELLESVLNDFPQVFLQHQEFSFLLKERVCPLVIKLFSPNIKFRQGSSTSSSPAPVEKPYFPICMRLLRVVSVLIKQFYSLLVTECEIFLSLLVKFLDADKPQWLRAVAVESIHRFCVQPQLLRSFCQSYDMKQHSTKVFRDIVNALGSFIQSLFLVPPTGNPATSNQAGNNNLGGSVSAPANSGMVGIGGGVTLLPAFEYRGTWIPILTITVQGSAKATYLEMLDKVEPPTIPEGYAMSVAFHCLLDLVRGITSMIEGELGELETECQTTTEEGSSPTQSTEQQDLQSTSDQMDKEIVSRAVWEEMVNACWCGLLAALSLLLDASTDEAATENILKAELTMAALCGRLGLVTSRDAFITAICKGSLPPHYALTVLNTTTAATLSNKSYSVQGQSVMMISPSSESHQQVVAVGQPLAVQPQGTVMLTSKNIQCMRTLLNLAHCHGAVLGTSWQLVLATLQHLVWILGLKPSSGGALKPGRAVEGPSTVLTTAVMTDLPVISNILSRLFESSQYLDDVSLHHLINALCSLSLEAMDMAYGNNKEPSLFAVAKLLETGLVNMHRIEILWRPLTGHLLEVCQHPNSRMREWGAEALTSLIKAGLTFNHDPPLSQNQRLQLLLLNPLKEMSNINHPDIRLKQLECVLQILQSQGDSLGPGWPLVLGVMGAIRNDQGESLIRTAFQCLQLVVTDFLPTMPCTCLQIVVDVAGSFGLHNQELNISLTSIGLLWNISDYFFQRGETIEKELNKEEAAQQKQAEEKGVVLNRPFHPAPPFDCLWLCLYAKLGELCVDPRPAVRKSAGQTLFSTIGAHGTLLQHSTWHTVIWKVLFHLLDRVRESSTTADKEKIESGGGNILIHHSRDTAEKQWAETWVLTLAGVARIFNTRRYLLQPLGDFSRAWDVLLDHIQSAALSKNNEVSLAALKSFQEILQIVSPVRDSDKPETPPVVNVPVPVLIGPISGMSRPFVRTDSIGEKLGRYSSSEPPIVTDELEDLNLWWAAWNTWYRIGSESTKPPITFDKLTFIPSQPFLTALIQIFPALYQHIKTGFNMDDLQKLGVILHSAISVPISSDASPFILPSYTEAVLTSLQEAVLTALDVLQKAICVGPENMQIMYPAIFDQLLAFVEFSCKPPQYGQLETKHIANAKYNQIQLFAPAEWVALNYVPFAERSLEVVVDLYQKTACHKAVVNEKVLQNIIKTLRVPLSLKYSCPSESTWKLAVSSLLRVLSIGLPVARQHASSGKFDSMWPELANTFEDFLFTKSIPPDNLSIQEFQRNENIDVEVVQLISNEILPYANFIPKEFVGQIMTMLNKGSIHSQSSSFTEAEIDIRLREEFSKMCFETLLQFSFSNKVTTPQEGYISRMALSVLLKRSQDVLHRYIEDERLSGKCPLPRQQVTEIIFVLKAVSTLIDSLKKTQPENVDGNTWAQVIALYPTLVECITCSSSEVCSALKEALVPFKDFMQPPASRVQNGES
Chain of UniProt Q9NZB8 (Q9NZB8 whole entry, looked up): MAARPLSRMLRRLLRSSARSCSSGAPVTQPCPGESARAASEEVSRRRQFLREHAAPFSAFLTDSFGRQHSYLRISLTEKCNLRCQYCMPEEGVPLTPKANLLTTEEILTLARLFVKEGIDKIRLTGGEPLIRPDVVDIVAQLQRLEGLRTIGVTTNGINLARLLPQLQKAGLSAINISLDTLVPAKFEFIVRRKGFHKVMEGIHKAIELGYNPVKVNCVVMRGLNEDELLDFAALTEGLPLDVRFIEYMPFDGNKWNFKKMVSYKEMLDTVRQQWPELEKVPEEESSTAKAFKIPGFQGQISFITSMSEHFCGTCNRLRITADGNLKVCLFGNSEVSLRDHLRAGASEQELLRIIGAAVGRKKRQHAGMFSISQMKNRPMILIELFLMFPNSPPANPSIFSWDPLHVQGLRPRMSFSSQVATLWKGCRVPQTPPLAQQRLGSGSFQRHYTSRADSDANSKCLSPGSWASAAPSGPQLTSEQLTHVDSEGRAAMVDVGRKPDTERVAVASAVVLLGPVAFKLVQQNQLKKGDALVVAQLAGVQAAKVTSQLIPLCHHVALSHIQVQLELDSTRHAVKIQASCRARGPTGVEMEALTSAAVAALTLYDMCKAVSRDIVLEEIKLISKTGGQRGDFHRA
Chain of UniProt Q96II8 (Q96II8 whole entry, looked up): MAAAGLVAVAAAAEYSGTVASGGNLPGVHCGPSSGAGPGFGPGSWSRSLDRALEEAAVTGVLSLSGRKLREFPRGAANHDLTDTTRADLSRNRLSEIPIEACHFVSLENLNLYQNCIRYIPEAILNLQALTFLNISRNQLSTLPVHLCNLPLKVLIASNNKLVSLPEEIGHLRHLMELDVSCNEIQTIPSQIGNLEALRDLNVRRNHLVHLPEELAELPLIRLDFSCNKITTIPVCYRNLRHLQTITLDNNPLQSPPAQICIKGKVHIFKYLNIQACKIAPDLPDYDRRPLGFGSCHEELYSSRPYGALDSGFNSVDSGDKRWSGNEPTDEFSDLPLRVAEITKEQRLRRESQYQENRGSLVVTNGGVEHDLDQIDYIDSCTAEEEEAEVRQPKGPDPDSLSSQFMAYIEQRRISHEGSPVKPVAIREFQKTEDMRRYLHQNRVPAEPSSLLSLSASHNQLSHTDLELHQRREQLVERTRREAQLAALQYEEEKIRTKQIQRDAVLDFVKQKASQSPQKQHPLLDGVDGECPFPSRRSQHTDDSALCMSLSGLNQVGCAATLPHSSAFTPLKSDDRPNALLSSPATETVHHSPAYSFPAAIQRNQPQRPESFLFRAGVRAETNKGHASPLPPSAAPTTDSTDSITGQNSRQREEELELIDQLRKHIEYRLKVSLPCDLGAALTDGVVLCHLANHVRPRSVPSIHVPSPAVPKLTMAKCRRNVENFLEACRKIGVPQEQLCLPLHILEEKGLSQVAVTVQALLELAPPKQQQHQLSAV
Chain of UniProt P10620 (P10620 whole entry, looked up): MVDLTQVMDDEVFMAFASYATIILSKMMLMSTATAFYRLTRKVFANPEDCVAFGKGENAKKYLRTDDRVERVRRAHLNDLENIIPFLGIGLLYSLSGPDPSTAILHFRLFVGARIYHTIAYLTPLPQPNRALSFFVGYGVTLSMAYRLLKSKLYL

These targets were tested with CN1CCN(CCOc2cc(OC3CCOCC3)c3c(Nc4c(Cl)ccc5c4OCO5)ncnc3c2)CC1 [saracatinib] (assay: log2 fold change, soluble protein after heating vs DMSO (PISA); higher = thermal stabilisation; K562 lysate, 10 uM; active = over 0.2 and 3.5 SD of the protein, either way, in both replicates (recomputed)).
How it was run: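 A 30 min treatment with 10 μM compound was applied to crude K562 extract at 1 mg/mL protein in PBS pH 7.4 with 1 mM MgCl2. Heating for 3 min spanned 48°C-58°C, after which aliquots were pooled, adjusted to 0.5% NP-40 at 4°C and spun at 21,000xg for 90 min. TMTpro 16plex LC-MS/MS of the supernatant, with channel sums equalised, gave values recorded as log-two fold change in thermal stability against solvent controls, from duplicates.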
In the case of MAP1S (UniProt Q66K74), the log2 fold change was 0.038.
Target MON2 isoform 5 (UniProt Q7Z3U7) has a log2 fold change of -0.006.
For LRPPRC (UniProt P42704), the log2 fold change was 0.045.
LBR (UniProt Q14739) gave a log2 fold change of 0.064.
Work on MAPK14 (UniProt Q16539) yielded a log2 fold change of 0.226.
Work on MLST8 (UniProt Q9BVC4) yielded a log2 fold change of 0.075.
Work on MMS19 isoform 8 (UniProt Q96T76) yielded a log2 fold change of 0.
For KNL1 (UniProt Q8NG31), the log2 fold change was 0.006.
KLC1 isoform 6 (UniProt Q07866) gave a log2 fold change of 0.015.
In the case of MICU1 isoform 3 (UniProt Q9BPX6), the log2 fold change was 0.006.
Target MOCS1 isoform 8 (UniProt Q9NZB8) has a log2 fold change of 0.006.
With KLHL36 (UniProt Q8N4N3) the log2 fold change was -0.031.
With MAP2K4 isoform 2 (UniProt P45985) the log2 fold change was -0.063.
MED17 (UniProt Q9NVC6) gave a log2 fold change of 0.01.
MAP2K5 (UniProt Q13163) gave a log2 fold change of -0.079.
LRWD1 (UniProt Q9UFC0) was tested, and the log2 fold change was 0.025.
MCMBP (UniProt Q9BTE3) showed a log2 fold change of 0.02.
Target MRPL15 (UniProt Q9P015) has a log2 fold change of -0.07.
MAST4 (UniProt O15021) showed a log2 fold change of -0.001.
Target MBLAC2 (UniProt Q68D91) has a log2 fold change of -0.042.
For KNSTRN (UniProt Q9Y448), the log2 fold change was 0.009.
Work on MAP4K4 isoform 3 (UniProt O95819) yielded a log2 fold change of 0.082.
For MACROD1 (UniProt Q9BQ69), the log2 fold change was 0.008.
Target MAPK9 (UniProt P45984) has a log2 fold change of 0.002.
LRRC40 (UniProt Q9H9A6) gave a log2 fold change of 0.
Work on MRPL10 isoform 2 (UniProt Q7Z7H8) yielded a log2 fold change of -0.005.
MICB, A0A140T979 was tested, and the log2 fold change was 0.019.
Work on LIG3 (UniProt P49916) yielded a log2 fold change of 0.018.
For MAPKAPK3 (UniProt Q16644), the log2 fold change was 0.003.
Work on KIF2C (UniProt Q99661) yielded a log2 fold change of -0.015.
LRCH3 (UniProt Q96II8) showed a log2 fold change of 0.004.
LYAR (UniProt Q9NX58) showed a log2 fold change of 0.028.
In the case of MGST1 (UniProt P10620), the log2 fold change was 0.068.
Work on KLC4 isoform 3 (UniProt Q9NSK0) yielded a log2 fold change of -0.012.
MAPKAPK5 (UniProt Q8IW41) gave a log2 fold change of -0.009.
MED10 (UniProt Q9BTT4) was tested, and the log2 fold change was 0.077.
LPIN1 isoform 7 (UniProt Q14693) gave a log2 fold change of 0.024.
KIF21A isoform 5 (UniProt Q7Z4S6) gave a log2 fold change of 0.037.
In the case of MAP2K1 (UniProt Q02750), the log2 fold change was 0.032.
